In PubChem BioAssay one finds z-score data, which are given here for 15 molecules.

The source made the active and inactive calls.

Assay [1] in a line: compound effects on lung adenocarcinoma cell viability – A549, calcein-AM fluorescence, 48 h, basal, profiling panel (AID 1162). Conditions: higher = more signal.
Assay [2] in a line: compound effects on differentiated 3T3-L1 adipocyte viability – cell-based, 3T3-L1 adipocytes, calcein-AM fluorescence, 48 h, basal, profiling panel (AID 1163). The note with it: 3T3-L1 adipocytes viability, higher = more signal.
Assay [3] is described as follows: compound effects on hepatocellular carcinoma cell viability – HepG2, calcein-AM fluorescence, 48 h, basal, profiling panel (AID 1164). The note with it: higher = more signal.
Assay [4] is described as follows: compound effects on multiple myeloma cell viability – MM1S, calcein-AM fluorescence, 48 h, basal, profiling panel (AID 1165). Conditions: higher = more signal.
The nature of assay [5]: calcein-AM signal in unstimulated myeloma cells – cell-based, calcein-AM fluorescence, 48 h, PK04 Diversity Set, profiling panel (AID 1166).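 Also: cells grown under basal conditions without added stimulus.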 Conditions: RPMI8226 myeloma viability, higher = more signal.
A short description of assay [6]: JC-1 mitochondrial signal, unstimulated HepG2 cells – cell-based, JC-1 fluorescence, 24 h, 100 nL compound, profiling panel (AID 1167). The note with it: HepG2 mitochondrial potential, higher = more signal.
The nature of assay [7]: JC-1 mitochondrial signal, unstimulated adipocytes – cell-based, JC-1 fluorescence, 3T3-L1 adipocytes, 24 h, 100 nL compound, profiling panel (AID 1168). Conditions: JC-1 mitochondrial fluorescence, higher = more signal, called active from +8 up or from −8 down.
Assay [8] is described as follows: JC-1 mitochondrial signal, unstimulated myeloma cells – cell-based, JC-1 fluorescence, RPMI8226, 24 h, 100 nL compound, profiling panel (AID 1169). Conditions: JC-1 mitochondrial potential fluorescence, higher = more signal.
Assay [9] is described as follows: JC-1 mitochondrial signal, unstimulated MM1S myeloma – cell-based, JC-1 fluorescence, 24 h, 100 nL compound, profiling panel (AID 1170). Conditions: MM1S mitochondrial potential, higher = more signal.
Assay [10] is described as follows: resazurin metabolic signal in A549 cells – cell-based, resazurin fluorescence, 24 h, PK04 Diversity Set, profiling panel (AID 1171). The note with it: A549 viability, higher = more signal, called active from +8 up or from −8 down. (In general: Resazurin is reduced to fluorescent resorufin, in cell work by metabolically active cells.)
Also: test concentration not given here.

For `Cc1ccc(C(C)CC(O)C2C=CC3C(=O)NC(=O)C3N2Nc2ccccn2)o1` (stereo not given), the z-score was 0.378 in assay [1]; -0.671 in assay [2]; 1.37 in assay [3]; -0.333 in assay [4]; 0.635 in [5]; 0.117 in [6]. For the same molecule, the z-score is -0.0169 (inactive) in assay [7], -0.263 in assay [8], -0.408 in assay [9] and -0.793 (inactive) in assay [10].

For `CN(C)CCCC[C@@H]1NC(=O)[C@@H]2C[C@H](C(=O)NCCCCCCN)[C@H](c3ccc(O)cc3)N2C1=O`, the z-score was -0.215 in [1]; 0.958 in assay [2]; -0.544 in assay [3]; 0.405 in [4]; 0.483 in assay [5]; -1.36 in assay [6]. Further, the z-score in [7] was -0.0708 (inactive); in assay [8] it was 0.576; in [9], 0.213; in [10], 0.291 (inactive).

Regarding `COCCOC(=O)N1C(=O)[C@@]2(c3cc(C#Cc4ccc(OC)cc4)ccc31)[C@H](c1ccc(OCCO)cc1)N1[C@H](c3ccccc3)[C@H](c3ccccc3)OC(=O)[C@H]1[C@@H]2C(=O)N1CCc2cc(OC)c(OC)cc2C1`, the z-score in assay [1] was 0.618; in assay [2] it was 0.979; in assay [3], 0.156; in [4] it was 0.427; in assay [5], 0.959; in assay [6], -0.343. Also, the z-score in assay [7] was 2.92 (inactive); in assay [8] it was -0.322; in assay [9], -1.24; in [10], 0.216 (inactive).

As to `C=C(C)[C@@H]1CC=C(C(O)C2C=CC3C(=O)N(Cc4ccccc4)C(=O)C3N2n2cnnc2)CC1` (stereo not given in full), the z-score in assay [1] was -0.675; in [2], 0.233; in assay [3], -1.05; in [4], 0.364; in assay [5] it was -0.176; in assay [6], -0.458. Also, the z-score in [7] was -0.403 (inactive); in [8], 0.666; in assay [9], -2.13; in [10], 0.159 (inactive).

Consider `O=C1OCCC=C[C@H]2OC34C=CCN(CCN5CCOCC5)C(=O)[C@H]3N(CCO)C(=O)[C@@H]4C12` (stereo not given in full), for which the z-score in assay [1] is -0.53; in [2], -0.246; in [3], -0.209; in assay [4] it was 0.471; in assay [5] it was -0.253; in assay [6] it was -0.659. For the same molecule, the z-score in assay [7] is -0.293 (inactive); in assay [8] it was -0.578; in assay [9] it was -0.47; in assay [10], -0.948 (inactive).

Consider `O=C1O[C@@H](c2ccccc2)[C@@H](c2ccccc2)N2[C@@H](c3ccc(O)cc3)[C@]3(C(=O)Nc4ccccc43)[C@@H](C(=O)N3CCCCCCC3)[C@H]12`, for which the z-score is -0.871 in assay [1]; 0.616 in assay [2]; 0.404 in assay [3]; -0.391 in [4]; -2.29 in assay [5]; -1.79 in [6]. Further, the z-score in [7] was 0.145 (inactive); in [8], -0.659; in assay [9], 0.0147; in [10], -1.09 (inactive).

For the molecule `CC1CC/C=C\[C@H]2OC34C=CCN(c5ccc6ccccc6c5)C(=O)[C@H]3N(CCCCCO)C(=O)[C@@H]4C2C(=O)O1` (stereo not given in full), the z-score in assay [1] is 0.111; in assay [2], 0.956; in assay [3], 0.778; in assay [4], 1.68; in assay [5] it was -0.823; in [6] it was -0.684. Also, the z-score in assay [7] was -0.381 (inactive); in [8], 1.1; in assay [9], 0.401; in assay [10] it was -0.292 (inactive).

As to `CO[C@H]1O[C@H](CO)[C@@H](OC(=O)Nc2ccccc2-c2ccccc2)[C@H](OC(=O)Nc2ccccc2-c2ccccc2)[C@H]1OC(=O)Nc1ccccc1-c1ccccc1`, the z-score in [1] is -1.46; in [2], 1.22; in [3] it was -1.31; in assay [4], -1.4; in [5], -1.44; in assay [6] it was -0.0136. For the same molecule, the z-score in assay [7] was 0.908 (inactive); in assay [8], -0.87; in assay [9] it was 0.116; in assay [10], -2.56 (inactive).

Consider `O=C1C2C=CC(C(O)c3ccc(-c4ccccc4)s3)N(Nc3ccccc3F)C2C(=O)N1c1ccccc1` (stereo not given), for which the z-score was -1.07 in assay [1]; -0.0797 in assay [2]; -0.297 in assay [3]; -0.0003 in assay [4]; -1.3 in [5]; -2.29 in [6]. For the same molecule, the z-score in assay [7] is -1.57 (inactive); in assay [8], -0.35; in [9], -0.0666; in [10] it was -1.7 (inactive).

For `C=C(CCCC)/C(=C/C[C@@H](OC(=O)c1ccncc1)c1ccc(CO)o1)c1cc(C(=O)OC)ccc1OC`, the z-score in [1] is 1.25; in [2], -0.1; in assay [3], 0.743; in [4], -2.63; in assay [5], -2.58; in assay [6], 0.0818. In addition, the z-score in assay [7] was -0.239 (inactive); in [8], -0.812; in assay [9] it was -2.01; in assay [10] it was -0.269 (inactive).

Consider `C=CCOC(=O)[C@@H]1[C@H]2C(=O)O[C@H](c3ccccc3)[C@H](c3ccccc3)N2[C@H](c2ccc(OCCOC(=O)[C@H]3C[C@H]4C(=O)N[C@@H](CCCC[N+](C)(C)C)C(=O)N4[C@H]3c3cccc(OCCO)c3)cc2)[C@@]12C(=O)Nc1ccc(I)cc12`, for which the z-score in assay [1] was -0.299; in [2], 0.194; in assay [3] it was -0.872; in assay [4], -0.135; in assay [5], 0.437; in assay [6] it was -0.984. Further, the z-score is 1.07 (inactive) in [7], -0.742 in [8], -1.24 in assay [9] and -0.166 (inactive) in [10].

With `NC(=O)NCC#Cc1ccc2c(c1)[C@]1(C(=O)N2)[C@H](c2ccc(O)cc2)N2[C@H](c3ccccc3)[C@H](c3ccccc3)OC(=O)[C@H]2[C@@H]1C(=O)N1CCN(c2ncccn2)CC1`, the z-score in assay [1] is 0.719; in [2], 0.464; in [3], -1.08; in assay [4] it was 0.252; in [5] it was 0.719; in assay [6] it was -1.83. Also, the z-score in assay [7] was -0.197 (inactive); in assay [8] it was 0.591; in assay [9], 1.06; in [10], 0.956 (inactive).

For the molecule `O=C(NCC(O)CO)[C@@]1(Cc2ccccc2)COC(c2ccc(OCCCO)cc2)=N1` (stereo not given in full), the z-score in assay [1] was -0.0736; in [2] it was -0.183; in [3], -0.283; in assay [4], -0.467; in assay [5], -0.164; in assay [6] it was -0.201. In addition, the z-score in [7] is -0.817 (inactive); in [8], -0.805; in assay [9] it was -0.89; in [10], -0.0991 (inactive).

`COCCOC(=O)N1C(=O)[C@@]2(c3ccccc31)[C@H](c1ccc(O)cc1)N1[C@H](c3ccccc3)[C@H](c3ccccc3)OC(=O)[C@H]1[C@@H]2C(N)=O`: the z-score in [1] was 0.357; in assay [2], 0.502; in assay [3], 1.75; in assay [4], 0.936; in [5], 0.395; in assay [6] it was -0.815. In addition, the z-score was 0.76 (inactive) in assay [7], 0.296 in [8], -0.971 in assay [9] and -0.83 (inactive) in [10].

As for `O=C1C2C=CC(C(O)c3cccc4ccccc34)N(n3cnnc3)C2C(=O)N1Cc1ccccc1` (stereo not given), the z-score in [1] is -0.986; in assay [2], -0.06; in assay [3] it was -1.6; in assay [4] it was -0.467; in [5], -1.81; in assay [6], -1.23. Also, the z-score was -1.18 (inactive) in [7], -0.0245 in assay [8], -0.0153 in assay [9] and -0.522 (inactive) in assay [10].
